# Several values for one entry are separate records, joined by “and”; a condition that tells them apart may be missing. Identical values can stand only once. About 5,800 (36%) of roughly 16,000 compounds were called active. Inconclusive results (about 23%) are left out. The call rests on the fitted dose curve; in most records, active means well fitted curve in the direction sought with a large enough effect; inconclusive means small, poorly fitted or top-dose-only effect, or effect the other way; inactive means no such curve, though single readings can be large or run the other way. This is one part of the list. Where a structure was tested more than once in an assay, its records may differ in their call.
# Molecular target: Cytochrome P450 2C19 (Homo sapiens) (UniProt P33261)
# Assay: Cytochrome panel assay with activity outcomes
# Details: recombinant CYP, pro-luciferin dealkylation, luminescence, p450-cyp2c19; series mostly up to 57.1 µM
# On the % scale 0 is the no-effect control and ±100 the full control effect.
# Chain of Cytochrome P450 2C19 (Homo sapiens) (P33261 whole entry, looked up): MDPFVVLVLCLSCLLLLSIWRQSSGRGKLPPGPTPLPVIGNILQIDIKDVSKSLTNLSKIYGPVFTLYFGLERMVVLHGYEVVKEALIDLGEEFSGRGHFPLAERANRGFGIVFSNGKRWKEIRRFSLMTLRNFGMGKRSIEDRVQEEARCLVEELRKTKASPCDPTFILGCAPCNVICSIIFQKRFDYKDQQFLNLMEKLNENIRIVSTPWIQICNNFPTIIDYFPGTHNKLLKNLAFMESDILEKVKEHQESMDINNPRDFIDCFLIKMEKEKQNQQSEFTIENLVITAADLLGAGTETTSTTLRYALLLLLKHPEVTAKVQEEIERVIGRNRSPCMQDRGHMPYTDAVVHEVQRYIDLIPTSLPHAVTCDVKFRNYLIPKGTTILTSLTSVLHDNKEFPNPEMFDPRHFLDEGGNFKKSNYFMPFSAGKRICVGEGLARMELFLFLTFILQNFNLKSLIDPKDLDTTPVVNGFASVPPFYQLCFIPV
Compound,AC50,"activity, negative = inhibition"
Oc1ccc2c3c1O[C@@H]1c4[nH]c5c(c4C[C@@]4(O)[C@@H](C2)N(CC2CC2)CC[C@]314)C[C@]1(O)[C@@H]2Cc3ccc(O)c4c3[C@@]1(CCN2CC1CC1)[C@H]5O4,inactive,
N[C@@H](Cc1ccccc1)P(=O)(O)O,,-2.53% [at 11.4 µM] (inactive)
CC[C@@H](CO)NC(=O)[C@H]1C=C2c3cccc4c3c(cn4C)C[C@H]2N(C)C1,0.126 µM (active),
C=C(C)[C@H]1CC[C@]2(C(=O)O)CC[C@]3(C)[C@@H](CC[C@H]4[C@@]5(C)CC[C@@H](O)C(C)(C)[C@@H]5CC[C@@]43C)[C@H]12,inactive,
Clc1cccc(N2CCNCC2)c1,inactive,
CCc1ccc(CCN2CCCCC2)nc1,,-27.8% [at 11.4 µM] (inactive)
CN1[C@@H](C[C@@H](O)c2ccccc2)CCC[C@@H]1C[C@H](O)c1ccccc1,,35.4% [at 25.6 µM] (inactive)
CCCN(CCC)C1Cc2cc(OC)c(OC)cc2C1,inactive,
C[C@@H](Cc1ccc(OCC(=O)O)cc1)NC[C@H](O)c1cccc(Cl)c1,inactive and 5.01 µM (active),
O=C1c2ccccc2-c2cc([N+](=O)[O-])c([N+](=O)[O-])cc21,0.398 µM (active),
O=C(O)CP(=O)(O)c1ccc(Cl)cc1,inactive,
COc1c2c(cc3c1OCO3)CCN(C)C2,inactive,
O=C(c1ccco1)N1CCC[C@@]2(CCN(Cc3ccncc3)C2)C1,2.51 µM (active),
C[C@@H]1O[C@H]1P(=O)(O)O,inactive,
c1csc(CN2CC3(CCNCC3)C2)n1,inactive,
Cc1sc(NC(=O)C2C3CCC(O3)C2C(=O)O)c(C(=O)OC(C)C)c1-c1ccc(Cl)cc1 (configuration not stated),14.1 µM (active),
NCC1(CC(=O)O)CCCCC1,inactive,
CC[C@]1(C2=NCCN2)Cc2ccccc2O1,inactive,
Cc1ccc(CCN2CC(C(=O)N3CCC4(CC3)OCCO4)CC2=O)cc1 (configuration not stated),inactive,
OC(c1ccccc1)(c1ccccc1)C1CCNCC1,inactive,
NCCc1c[nH]c2ccc(C(N)=O)cc12,inactive,

Compound,AC50,"activity, negative = inhibition"
C[N+]1(C)[C@@H]2CC[C@H]1CC(OC(=O)c1c[nH]c3ccccc13)C2 (some centres not stated),inactive,
Cc1nc(-c2ccc(-c3ccc(C(=O)N4CCc5cc6c(cc54)C4(CCN(C)CC4)CO6)cc3)c(C)c2)no1,inactive and 3.98 µM (active),
COCOc1ccc(Br)cc1C(=O)/C=C\c1ccc2c(c1)OCO2,0.0631 µM (active),
COC(=O)[C@@]1(Cc2ccc(F)cc2)[C@H]2c3cc(C(=O)N(C)C)[nH]c3C[C@H]2CN1C(=O)c1ccccc1,20 µM (active),
N[C@H](Cc1ccc2oc3cc(=O)c4ccccc4c-3nc2c1)C(=O)O,,-35.8% [at 11.4 µM] (inactive)
CCCN1CCc2cc(O)cc3c2[C@H]1Cc1ccc(O)c(O)c1-3,inactive,
CNCCCc1ccccc1,inactive,
O=C(NCCN1CCN(C(=O)C(c2ccccc2)c2ccccc2)CC1)C(=O)Nc1ccccc1,25.1 µM (active),
CCCN1CCC[C@@H]2Cc3nc(N)ncc3C[C@H]21,inactive,
CNC(C)Cc1ccccc1Sc1ccc(O)cc1 (configuration not stated),10 µM (active),
N[C@H](CCl)C(=O)O,inactive,
CCN1C[C@]2(COC)CC[C@H](O)[C@@]34[C@@H]5C[C@H]6[C@@H](OC)[C@H]5[C@](O)(C[C@@H]6OC)[C@@](O)([C@@H](OC)[C@H]23)[C@@H]14,inactive,
CC[N@+]1(C)CCC[C@@H](OC(=O)C(O)(c2ccccc2)c2ccccc2)C1,inactive,
N[C@H](Cc1o[nH]c(=O)c1Cl)C(=O)O,1.26 µM (active),
O=C(Nc1ccc(Cl)cc1)Nc1nccs1,25.1 µM (active),
O=C1CCCCCC1C1(O)C(=O)Nc2ccc(Br)cc21 (configuration not stated),4.47 µM (active),
C[C@H](N)c1cccc(Cl)c1Cl,inactive,
CC(C)[C@]1(O)[C@@H](OC(=O)c2ccc[nH]2)[C@]2(O)[C@@]3(C)C[C@@]4(O)O[C@@]5([C@H](O)[C@@H](C)CC[C@]35O)[C@]2(O)[C@]41C,,23.6% [at 11.4 µM] (inactive)
C[N+]1(C)CCO[C@](O)(c2ccc(-c3ccc([C@]4(O)C[N+](C)(C)CCO4)cc3)cc2)C1,inactive,
O=C(Nc1ccc(Cl)cc1C(=O)c1ccccc1Cl)c1ccco1,2.82 µM (active),
C[C@@]12CC[C@H](O[C@@H]3O[C@H](CO)[C@@H](O)[C@H](O)[C@@H]3O)C[C@@H]1CC[C@H]1[C@H]2CC[C@@]2(C)[C@@H](C3=CCOC3=O)CC[C@]12O,,22.6% [at 11.4 µM] (inactive)

Compound,AC50,"activity, negative = inhibition"
C[C@@]12CC[C@@H]3c4ccc(O)cc4CC[C@H]3[C@H]1CC[C@H]2O,inactive,
O=C(COc1ccc2ccccc2c1)N1CCN(CC2CC3C=CC2C3)CC1 (configuration not stated),10 µM (active),
CCCN(CCC)[C@@H]1CCc2c(OC)cccc2[C@@H]1C,inactive,
C[C@H]1C(=O)O[C@@H]2CCN3CC=C(COC(=O)[C@@](C)(O)[C@@]1(C)O)[C@H]23,inactive,
CC(C)c1ccc(C(c2c(O)c3ccccc3oc2=O)c2c(O)c3ccccc3oc2=O)cc1,,-40.6% [at 11.4 µM] (inactive)
CC(C)N(CC[C@@](C(N)=O)(c1ccccc1)c1ccccn1)C(C)C,inactive,
CC(C)NC(=O)N1CCC2(CC1)CCN(C(=O)Oc1ccccc1)CC2,inactive,
COC(=O)C1(C)C=C2C(=C(C)C(=O)C2C)CN1 (configuration not stated),inactive,
CC(=O)c1ccc2c(c1)N(CCCN(C)C)c1ccccc1S2,inactive,
CCCN(CCC)CCc1c[nH]c2ccc(C(N)=O)cc12,inactive,
CCCN1CCC[C@H](c2cccc(C#N)c2)C1,inactive,
N#C/C(=C\c1ccc(O)c(O)c1)C(N)=S,inactive and 25.1 µM (active),
Cc1ccc(S(=O)(=O)N[C@@H](CCCCN)C(=O)CCl)cc1,inactive,
CC(=O)N1CC[N+](C)(C)CC1,inactive,
COC(=O)[C@@H]1[C@@H](O)[C@@]2(O)c3c(OC)cc(OC)cc3O[C@@]2(c2ccc(OC)cc2)[C@H]1c1ccccc1,,8.06% [at 11.4 µM] (inactive)
NC[C@H](O)c1cc(O)c(O)cc1F,inactive,
CCCN1CCC[C@H](c2cccc(O)c2)C1,inactive,
CN(C)CCC=C1c2ccccc2CCc2ccccc21,inactive,
C[N+]1(C)CCc2cc3c(cc2[C@@H]1[C@@H]1OC(=O)c2c1ccc1c2OCO1)OCO3,inactive,
N#Cc1ccc(CN2CC[C@@]3(CCCN(C(=O)Oc4ccccc4)C3)C2)cc1,inactive,

# — PubChem BioAssay AID1851 (National Center for Advancing Translational Sciences (NCATS), 2009)
